# Test results as given in PubChem BioAssay AID1159580 (chemical genetic matrix, 2015).
# The campaign covered roughly 5,500 compounds. About 2,000 (36%) were called active. About 18% were inconclusive and are not listed. Some of the results follow. Unmarked numbers belong to inactive results. Rule as the data show it: active = normalized growth mostly below about 0.91 (no sharp cut-off); inconclusive = no clear call, values can overlap the other calls; inactive = mostly above about 0.92.
# Assay: chemical genetic growth profiling, strain panel (AID 1159580);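 also: tested at 20 µM; growth read once vehicle control cultures reached saturation at 30 °C; 1 = growth at the plate median or of vehicle wells; lower values mean less growth of the strain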
# Conditions: S. cerevisiae deletion strains, growth OD
smiles,measurement,setting,value
CCC(c1ccc(O)cc1)C(CC)c1ccc(O)cc1 (stereo not drawn),normalized growth,"locus YAL013W, strain DEP1, hits give low values",0.998
same,normalized growth,"locus YAL021C, strain ccr4, hits give low values",0.93
same,normalized growth,"locus YAL026C, strain drs2, hits give low values",0.835 (active)
same,normalized growth,"locus YAL030W, strain snc1, hits give low values",0.918 (active)
same,normalized growth,"locus YBL061C, strain skt5, hits give low values",0.982
same,normalized growth,"locus YBR009C, strain hhf1, hits give low values",0.77 (active)
same,normalized growth,"locus YBR021W, strain FUR4, hits give low values",0.972
same,normalized growth,"locus YBR023C, strain chs3, hits give low values",0.966
same,normalized growth,"locus YBR171W, strain sec66, hits give low values",0.993
same,normalized growth,"locus YBR229C, strain ROT2, hits give low values",0.993
same,normalized growth,"locus YBR231C, strain swc5, hits give low values",0.989
same,normalized growth,"locus YBR279W, strain paf1, hits give low values",0.95
same,normalized growth,"locus YCL011C, strain gbp2, hits give low values",0.858 (active)
same,normalized growth,"locus YCL016C, strain dcc1, hits give low values",0.95
same,normalized growth,"locus YCL029C, strain bik1, hits give low values",0.987
same,normalized growth,"locus YCL061C, strain MRC1, hits give low values",0.958
same,normalized growth,"locus YCL069W, strain vba3, hits give low values",0.951
same,normalized growth,"locus YCR088W, strain abp1, hits give low values",0.974
same,normalized growth,"locus YDL005C, strain med2, hits give low values",0.92
same,normalized growth,"locus YDL035C, strain GPR1, hits give low values",0.914
same,normalized growth,"locus YDL040C, strain nat1, hits give low values",0.998
same,normalized growth,"locus YDL074C, strain BRE1, hits give low values",0.878
same,normalized growth,"locus YDL101C, strain DUN1, hits give low values",0.989
same,normalized growth,"locus YDL134C, strain PPH21, hits give low values",0.998
same,normalized growth,"locus YDL185W, strain tfp1, hits give low values",0.995
same,normalized growth,"locus YDL192W, strain arf1, hits give low values",0.969
same,normalized growth,"locus YDR001C, strain nth1, hits give low values",0.997
same,normalized growth,"locus YDR069C, strain doa4, hits give low values",0.894 (active)
same,normalized growth,"locus YDR101C, strain arx1, hits give low values",0.968
same,normalized growth,"locus YDR137W, strain rgp1, hits give low values",0.415 (active)
same,normalized growth,"locus YDR150W, strain NUM1, hits give low values",1.01
same,normalized growth,"locus YDR159W, strain sac3, hits give low values",0.723 (active)
same,normalized growth,"locus YDR162C, strain NBP2, hits give low values",0.931
same,normalized growth,"locus YDR195W, strain ref2",1.02
same,normalized growth,"locus YDR297W, strain sur2, hits give low values",0.923
same,normalized growth,"locus YDR318W, strain mcm21, hits give low values",0.944
same,normalized growth,"locus YDR334W, strain swr1, hits give low values",1.02
same,normalized growth,"locus YDR335W, strain msn5, hits give low values",0.938
same,normalized growth,"locus YDR388W, hits give low values",0.966
same,normalized growth,"locus YDR392W, strain spt3, hits give low values",0.743
same,normalized growth,"locus YDR502C, strain sam2, hits give low values",0.959
same,normalized growth,"locus YEL003W, strain gim4, hits give low values",0.891 (active)
same,normalized growth,"locus YEL037C, strain rad23, hits give low values",1
same,normalized growth,"locus YEL061C, strain CIN8 (second series), hits give low values",1
same,normalized growth,"locus YEL061C, strain CIN8, hits give low values",1
same,normalized growth,"locus YER015W, strain faa2, hits give low values",0.901 (active)
same,normalized growth,"locus YER016W, strain bim1, hits give low values",0.94
same,normalized growth,"locus YER110C, hits give low values",1.01
same,normalized growth,"locus YER111C, strain swi4, hits give low values",1
same,normalized growth,"locus YER155C, strain BEM2 (second series), hits give low values",0.942
same,normalized growth,"locus YER155C, strain BEM2, hits give low values",1.02
same,normalized growth,"locus YER167W, strain BCK2, hits give low values",0.972
same,normalized growth,"locus YFR010W, strain ubp6, hits give low values",0.957
same,normalized growth,"locus YGL078C, strain dbp3, hits give low values",0.976
same,normalized growth,"locus YGL086W, strain mad1, hits give low values",0.958
same,normalized growth,"locus YGL167C, strain pmr1, hits give low values",0.987
same,normalized growth,"locus YGL173C, strain kem1, hits give low values",0.825 (active)
same,normalized growth,"locus YGL227W, strain vid30, hits give low values",0.994
same,normalized growth,"locus YGL240W, strain doc1, hits give low values",0.863 (active)
same,normalized growth,"locus YGL248W, strain PDE1, hits give low values",0.998
same,normalized growth,"locus YGL253W, strain hxk2, hits give low values",0.953
same,normalized growth,"locus YGR078C, strain PAC10, hits give low values",0.952
same,normalized growth,"locus YGR135W, strain pre9, hits give low values",0.968
same,normalized growth,"locus YGR229C, strain SMI1, hits give low values",0.813
same,normalized growth,"locus YGR252W, strain gcn5, hits give low values",0.902
same,normalized growth,"locus YHR013C, strain ard1, hits give low values",1.21 [resistant] (active)
same,normalized growth,"locus YHR027C, strain rpn1, hits give low values",0.933
same,normalized growth,"locus YHR030C, strain SLT2, hits give low values",0.993
same,normalized growth,"locus YHR079C, strain IRE1 (second series), hits give low values",0.971
same,normalized growth,"locus YHR094C, strain hxt1, hits give low values",0.999
same,normalized growth,"locus YHR129C, strain ARP1, hits give low values",1.01
same,normalized growth,"locus YHR142W, strain chs7, hits give low values",0.911
same,normalized growth,"locus YHR200W, strain rpn10, hits give low values",0.981
same,normalized growth,"locus YIL073C, strain SPO22, hits give low values",0.951
same,normalized growth,"locus YIL125W, strain kgd1, hits give low values",0.994
same,normalized growth,"locus YIR030C, strain dcg1, hits give low values",1.01
same,normalized growth,"locus YJL092W, strain hpr5, hits give low values",0.967
same,normalized growth,"locus YJL095W, strain BCK1 (second series), hits give low values",0.799 (active)
same,normalized growth,"locus YJL095W, strain BCK1, hits give low values",0.855
same,normalized growth,"locus YJL115W, strain asf1, hits give low values",1.02
same,normalized growth,"locus YJL129C, strain trk1, hits give low values",0.675 (active)
same,normalized growth,"locus YJL134W, strain LCB3, hits give low values",0.999
same,normalized growth,"locus YJL154C, strain vps35, hits give low values",0.996
same,normalized growth,"locus YJL164C, strain tpk1, hits give low values",0.687 (active)
same,normalized growth,"locus YJL166W, strain qcr8, hits give low values",0.812 (active)
same,normalized growth,"locus YJL168C, strain set2, hits give low values",0.994
same,normalized growth,"locus YJL187C, strain SWE1 (second series), hits give low values",0.964
same,normalized growth,"locus YJR043C, strain POL32, hits give low values",0.999
